Hit rate of the full screen: of about 360,000 compounds, about 810 (0.23%) were called active. This is one part of a sample in which actives are shown more often than they occur. Unmarked numbers belong to inactive results. Rule as the data show it: active = potentiation above about 50%; inconclusive = mostly about 30% to 49%; inactive = weaker than that.

The target in this test is D(2) dopamine receptor (Homo sapiens) (UniProt P14416). The test can be described thus: Beta-Arrestin HTS for Positive Allosteric Modulators of the Human D2 Dopamine Receptor: Potentiators. The settings on record: DiscoveRx D2 beta-arrestin cells, luminescence, 90 min; active compounds read high; 100% = 57 uM dopamine signal. From the text: There is great interest in identifying small molecule ligands for G-protein coupled receptors (GPCRs) as nearly 50% of all FDA-approved drugs target these important receptor proteins. […] Amongst the dopamine receptors (DARs), the D2 is arguably one of the most validated drug targets in neurology and psychiatry. For instance, all receptor-based antiparkinsonian drugs primarily work via stimulating the D2 DAR, whereas all FDA-approved antipsychotic agents are antagonists of this receptor. The D2 DAR is also therapeutically targeted in other disorders such as restless legs syndrome, tardive dyskinesia, Tourette's syndrome, and hyperprolactinemia.
D(2) dopamine receptor (Homo sapiens), sequence (P14416 whole entry, looked up): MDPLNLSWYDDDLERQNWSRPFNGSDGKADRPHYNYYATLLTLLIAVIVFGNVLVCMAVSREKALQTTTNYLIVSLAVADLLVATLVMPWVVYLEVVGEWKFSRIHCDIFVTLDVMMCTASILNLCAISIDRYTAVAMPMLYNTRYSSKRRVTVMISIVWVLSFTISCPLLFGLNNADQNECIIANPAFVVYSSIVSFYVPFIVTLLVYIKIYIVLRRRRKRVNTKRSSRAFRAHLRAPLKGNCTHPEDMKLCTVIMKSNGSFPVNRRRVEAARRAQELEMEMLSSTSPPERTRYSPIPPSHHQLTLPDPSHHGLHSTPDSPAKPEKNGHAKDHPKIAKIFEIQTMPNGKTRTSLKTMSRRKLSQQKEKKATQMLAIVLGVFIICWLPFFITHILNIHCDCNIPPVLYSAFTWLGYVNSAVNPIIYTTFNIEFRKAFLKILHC
To this end, a miniaturized qHTS screen was developed to be screened against the Molecular Libraries Small Molecule Repository (MLSMR). This assay seeks to identify potentiators against the D2 DAR.
NIH Molecular Libraries Probe Production Network [MLPCN]
NIH Chemical Genomics Center [NCGC]
PI Name: David Sibley, National Institutes of Neurological Disorders and Stroke
DiscoveRx D2 cells were thawed from frozen stock and seeded at 2,100 cells/ 3 uL/well media (DiscoveRx Plating Reagent 2) with MultiDrop Combi dispenser (Thermo Scientific, Logan, UT) onto white tissue culture treated 1536-well Aurora plates (Brooks Automation, Chelmsford, MA) and allowed to attach overnight at 37 deg C, 5% CO2. Next, 23 nL/well of compound solutions in DMSO were added with a pintool transfer (Kalypsis, San Diego, CA). As the positive control, 1 uL/well dopamine (EC100, 57 uM final concentration) diluted in buffer (HBSS + 10 mM HEPES + SMB + 0.1 %Tween-20) was dispensed to 1 column of each plate. EC20 (Dopamine at 50 nM final concentration) was dispensed to the rest of the plate except columns 1 &2 which were used as negative control (EC=0, buffer only), 1 uL/well as well. The cells were stimulated by compounds and dopamine for 90 minutes at 37 deg C, 5% CO2, after which 1.5 uL/well of DiscoveRx detection reagent was added with BioRAPTR FRD dispenser. The detection reagent was prepared by mixing of Galacton Star Substrate, Emerald II solution and PathHunter buffer (supplied by the assay kit) together at 1:5:19 proportion accordingly just prior to dispensing. The plates were incubated at ambient temperature for 1 hour and then the luminescent signal was read on ViewLux plate reader (PerkinElmer, Waltham, MA).
Regarding `Cc1ccc(NC(=O)CS(=O)CC(=O)N(c2ccccc2)C(C)C(=O)NC2CCCC2)cc1` (configuration not stated), the potentiation was -14.4%.
Take `COc1cc2c(cc1OC)CN(C(C)C(=O)Nc1cccc(S(=O)(=O)N3CCOCC3)c1)CC2` (configuration not stated): the potentiation was -31.3%.
On to `COc1cccc(NC(=O)C2(C)CCN2Cc2ccccc2Cl)c1` (configuration not stated), for which the potentiation was -7.17%.
Turning to `CC(=O)Nc1cc(-c2ccc(N3CCN(C)CC3)cc2)cn2c(-c3cccc(C(=O)N(C)C)c3)cnc12`, the potentiation was -8.12%.
As for `Cc1cc(C)n(CC(=O)Nc2ccc([N+](=O)[O-])cc2)n1`, the potentiation is 70.7% (active).
In the case of `Nc1ccc(-n2nncc2-c2ccco2)cc1`, the potentiation was -3.62%.
In the case of `CCCCC(=O)N1CC2(C)CN(C(=O)CCCC)CC(C)(C1)C2=O`, the potentiation is 12.6%.
In the case of `Cc1ccc(S(=O)(=O)n2cccc2CO)cc1`, the potentiation is -0.194%.
The value for `COc1ccc(CCNC(=O)CCn2c(=O)c3ccccc3n(CC(=O)NCC3CCCO3)c2=O)cc1OC` (configuration not stated) was -2.84%; that for `COC(=O)c1cc(S(=O)(=O)N2CCC(C(N)=O)CC2)oc1C` was -5.83%.
For the compound `CCOc1ccc(CCNC(=O)COC(=O)c2ccc(C)c(S(=O)(=O)N3CCOCC3)c2)cc1OCC`, the potentiation was 1.76%.
As for `CC(C)(C)N(Cc1ccccc1)C(=O)COC(=O)CCc1c[nH]c2ccccc12`, the potentiation is 10.1%.
With `CCc1ccnc(NC(=O)Nc2ccc(OCc3ccccc3)cc2)c1`, the potentiation is -1.75%.
With `CC(C)Cc1ccc(S(=O)(=O)N2CCN(C(=O)c3ccco3)CC2)cc1`, the potentiation is -6.64%.
The value for `CCCc1nnc(SCC(=O)N2C(C)CCCC2C)n1CC` (configuration not stated) was -7.75%; that for `O=C(Oc1ccccc1C(=S)N1CCCCC1)c1cc([N+](=O)[O-])cc([N+](=O)[O-])c1` was 58.7% (active); that for `OCC[C@H]1C[C@@H](O)[C@H](O)[C@@]2(OCCc3ccccc32)O1` was -8.36%.
For the compound `Cc1ccc(S(=O)(=O)N2CCOCC2)cc1C(=O)NC(=S)N(Cc1ccccc1)C(C)C`, the potentiation was 10.6%.
Consider `O=C(CCC(=O)N1CCN(S(=O)(=O)c2ccc(Cl)cc2)CC1)NCc1cccc(C(F)(F)F)c1`, for which the potentiation is -1.2%.
Take `N/C(=N\OC(=O)c1ccc2c(c1)OCO2)c1ccc(Br)cc1`: the potentiation is 24.5%.
As for `C[C@H]1CN([C@@H](C)CO)C(=O)c2cc(-c3cccc(F)c3)cnc2O[C@@H]1CN(C)S(C)(=O)=O`, the potentiation was 7.41%.
With `Cc1cccnc1NC(=O)CSc1nnc(COc2ccc(C(C)C)cc2)n1C`, the potentiation is -13.7%.
`CN(CC(=O)Nc1ccccc1Cl)C(=O)c1ccccc1SCC(=O)N1CCCC1`: the potentiation is -9.34%.
In the case of `Cc1ccc(S(=O)(=O)NCCc2nnc3ccc(SCc4cccnc4)nn23)cc1`, the potentiation is -34.2%.
The value for `Cc1ccc(S(=O)(=O)N(CCCN(C)C)Cc2ccc3c(c2)OCO3)cc1` was -10.1%; that for `CC(C)NC(=O)C1(C)CCCCCN1C(=O)c1ccc(-c2ccccc2)cc1` (configuration not stated) was -9.96%.
Turning to `Cn1c(=NC(=O)c2ccc3c(c2)OCCO3)sc2cc(S(C)(=O)=O)ccc21`, the potentiation is -10.1%.
As for `Cc1ccc(CN(N=Nc2nonc2N)c2nonc2N)c(C)c1`, the potentiation was 25.8%.
Take `O=C(O)c1ccc(NN=CC2=C(N3CCOCC3)/C(=C/c3ccccc3)CC2)cc1`: the potentiation was 77.1% (active).
Turning to `COc1ccc(C(=O)NCCNc2ccc([N+](=O)[O-])cn2)cc1`, the potentiation was -11.5%.
In the case of `CCC(C)c1ccccc1NC(=O)CN(C)CC(=O)Nc1ccccc1SC` (configuration not stated), the potentiation is 1.68%.
`O=C(NCCc1nnc2ccc(SCC(=O)N3CCOCC3)nn12)c1ccccc1`: the potentiation is 1.02%.
As to `CC(=O)Nc1ccc(S(=O)(=O)Oc2ccc(/C=N/N=C3/NC(=O)C(CC(=O)O)S3)cc2)cc1` (configuration not stated), the potentiation was 1.2%.
With `CC(C)(C)S(=O)N1Cc2cc(C(=O)NCCCN3CCOCC3)nc(-c3cccc(-c4cc5ccccc5o4)c3)c2[C@H]1CCO` (some centres not stated), the potentiation is -2.56%.
Take `O=C(c1cccnc1)N(c1cc2sc(=O)oc2c2ccccc12)S(=O)(=O)c1ccccc1`: the potentiation was 61.6% (active).
Consider `O=C(Cc1ccc(S(=O)(=O)N2CCOCC2)s1)N1CCN(c2ccc(C(F)(F)F)cc2[N+](=O)[O-])CC1`, for which the potentiation is -0.0198%.
Take `CCOC(=O)CSc1nc2ccc(C)cc2n2cnnc12`: the potentiation is 0.488%.
Turning to `O=C1NC(=O)C(c2ccc(Cl)cc2)N1` (configuration not stated), the potentiation was -7.09%.
For `O=C(COC(=O)c1cc(-c2cccs2)nn1-c1ccccc1)Nc1cc([N+](=O)[O-])ccc1Cl`, the potentiation was -0.407%.
On to `COc1ccc(O)c(C(=O)c2cnc3c(c2)c(-c2ccc(F)cc2)c(C#N)c(=O)n3C)c1`, for which the potentiation was 11.8%.
Take `CC(NC(=O)CC1SC(N)=NC1=O)c1ccccc1` (configuration not stated): the potentiation was -0.5%.
As for `O=C(NCc1cc(F)cc(C(F)(F)F)c1)C1CCC(=O)N(C2CCCC2)C1` (configuration not stated), the figure is 2.66%.
With `Cc1ccc(OCc2nnc(SC3CCc4ccccc4C3=O)n2C)cc1` (configuration not stated), the potentiation was 51.4% (active).
Take `CN(C)S(=O)(=O)c1ccc(N2CCCC2)c(C(=O)NCc2ccccc2)c1`: the potentiation was -8.01%.
For the compound `O=C(CCSc1ccccc1)NCCSc1ccccn1`, the potentiation was -0.984%.
On to `N#C/C(=C\C1=C(N2CCOCC2)C(=C\c2ccccc2)/CC1)C(=O)Nc1ccccc1F`, for which the potentiation was -1.9%.
Consider `CC1=NN(c2ccc(Cl)c(C(=O)O)c2)C(=O)/C1=C/c1ccc(-c2ccccc2[N+](=O)[O-])o1`, for which the potentiation is -7.86%.
